According to PubChem BioAssay:

Test: inhibitors of Sendai virus-induced IRF3 signaling, primary screen, TLR/RLR signaling modifier project, cell-based, Sendai virus stimulus, luciferase, 10K MLSCN set (AID 602276);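 further: firefly luciferase from ISG56 promoter only with Renilla not read in this screen; 0% = Sendai virus plus DMSO and 100% = medium plus DMSO without virus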
Conditions: HEK293 RL24 IRF3 luciferase reporter, at 10 µM, stronger effect = higher value;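 active means inhibition at or above 50% at 10 µM; inactive means inhibition below 50%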

inhibition, inactive:
O=C(NCC(c1cccnc1)N1CCN(c2ccc(F)cc2)CC1)c1ccc(F)cc1 (configuration not stated) 1.86%
CCOC(=O)N1CCN(C(=O)COc2ccc(S(=O)(=O)NC3CCCCC3)cc2C)CC1 3.18%
O=C(OCC#CCSc1nc2ccccc2s1)c1ccco1 -14.4%
COC(=O)c1cccc(NC(=O)CSc2nnc(COc3ccc(C#N)cc3)n2-c2ccccc2)c1 -22%
Cc1ccc2c(c1)C(O)(CC(=O)c1ccc3c(c1)OCO3)C(=O)N2 (configuration not stated) 0.102%
Cc1ccc(NCC(O)C(O)C(O)CO)cc1C (configuration not stated) 8.39%
CCCc1nc(NCc2ccncc2)c2nnn(Cc3ccccc3F)c2n1 9.12%
CCCC1c2ccc(C)n2CCN1C(=O)Nc1ccccc1Cl (configuration not stated) -53.4%
CCCCC(O)(C(NC=O)C(=O)OC)C(F)(F)F (configuration not stated) 22%
O=C1c2ccccc2C(Nc2cccnc2)N1Cc1ccccc1Cl (configuration not stated) 3.6%
CC(Sc1nnnn1C)C(=O)Nc1ccc(Oc2ccccc2)cc1 (configuration not stated) -8.41%
COc1ccccc1NC(=O)CSc1nnnn1-c1ccc2c(c1)OCO2 12.2%
COc1ccc(C(=O)N2CCSC2=S)cc1OC 4.55%
CCN(Cc1ccccc1)C(c1ccncc1)c1nnnn1C(C)(C)C (configuration not stated) 17.8%
CC(C)CCNC(=O)C1CCN(C(=O)N(C)C)CC1 8.09%
CN1CCN(CC(=O)N2c3ccccc3C(C)(c3ccccc3)CC2(C)C)CC1 (configuration not stated) 35.9%
O=C(Nc1ccccc1N1CCOCC1)c1ccc2ccccc2n1 -13.5%
CCOC(=O)N1CCN(c2cc(=O)n(-c3ccccc3Cl)c(=O)[nH]2)CC1 -11.4%
COCCN1CCN(c2c(C)c(C)nc3cc(-c4cccc(OC)c4)nn23)CC1 15.2%
CCN(CCNC(=O)C1CCN(S(C)(=O)=O)CC1)c1ccccc1 15.1%
CCN(CC)S(=O)(=O)c1ccc2c(c1)nc(SCC(=O)NC1CC1)n2-c1ccccc1OC 14.2%
CCCOC(=O)c1[nH]c2c(c1C)C(=O)CC(c1ccc(OC)c(OC)c1)C2 (configuration not stated) -11.5%
